Only some compounds are listed: those with a hit (about 11% of all), similar ones and a draw of the others.
HTT aggregate: reduces HttQ103-GFP aggregates in PC12 cells; AID 1688; 220,000 compounds, 1.1% hits; Potency, µM (doses to about 46.1 µM), usual class: inhibitors; PC12 HttQ103-GFP aggregates, Acumen cytometry, 40 h; note: nearly all actives have a fitted effect of over 60% in size
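Steps: seed 1500 PC12 HTTQ103-GFP cells/well; add tebufenozide, 100 nM final; add compound titration; add ATPLite reagent; quantify GFP aggregates by laser scanning cytometry.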
HTT ATP protect: cytoprotection in Huntington HTT-Q103 PC12 cell model | Potency, µM (titrated, usually from 56.4 µM), usual class: activators | PC12 HTT-Q103 induced, cytoprotection, ATP luminescence, 40 h | AID 1471 | 230,000 compounds, 0.14% hits; note: nearly all actives have a fitted effect of over 45% in size
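Stable PC12 Q103-GFP cells in serum-supplemented, phenol red-free DMEM; induction by tebufenozide at 100 nM final; compound dose series; cell viability quantified luminescently from ATP.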
HPGD block: blocks human HPGD enzyme activity; Potency, µM, actives largely listed as inhibitors; AID 894; purified HPGD, NADH fluorescence kinetic, PGE2 substrate; P15428; 150,000 compounds, 4.3% hits; active = well fitted inhibition curve with a large enough effect, not every such curve was filed as active; inconclusive = small, poorly fitted or top-dose-only effect, or another doubt; inactive = no such curve, though single readings can be large or run the other way
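NADH formation kinetics: reaction with 30 uM PGE2 and 1 mM NAD+ (final), 20 nM enzyme, Tris-HCl pH 8 with Tween 20, after 15 min compound preincubation at room temperature. Fluorescence change, last versus first of five reads.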
ALDH1A1 inh: inhibitors of human aldehyde dehydrogenase 1A1 | P00352 | Purified ALDH1A1, NADH fluorescence, propionaldehyde substrate | Potency, µM (series often up to 75.3 µM), actives largely listed as inhibitors | 220,000 compounds, 7.3% hits | AID 1030; active = well fitted inhibition curve with a large enough effect, not every such curve was filed as active; inconclusive = small, poorly fitted or top-dose-only effect, or another doubt; inactive = no such curve, though single readings can be large or run the other way
Target sequence (P00352 whole entry, looked up): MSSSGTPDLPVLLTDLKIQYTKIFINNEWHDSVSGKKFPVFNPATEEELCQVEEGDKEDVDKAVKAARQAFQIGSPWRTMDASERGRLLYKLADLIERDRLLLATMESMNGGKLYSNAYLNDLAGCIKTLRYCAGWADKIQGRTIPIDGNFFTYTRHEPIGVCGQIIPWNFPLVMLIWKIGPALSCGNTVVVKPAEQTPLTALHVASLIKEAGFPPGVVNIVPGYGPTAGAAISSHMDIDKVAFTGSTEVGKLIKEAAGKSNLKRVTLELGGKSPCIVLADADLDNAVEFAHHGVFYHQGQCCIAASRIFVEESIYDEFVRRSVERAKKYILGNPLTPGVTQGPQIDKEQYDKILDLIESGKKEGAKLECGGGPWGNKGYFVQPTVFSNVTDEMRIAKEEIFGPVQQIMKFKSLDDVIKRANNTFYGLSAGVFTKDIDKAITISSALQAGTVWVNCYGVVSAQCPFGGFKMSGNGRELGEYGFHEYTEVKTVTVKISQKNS
CBFb-RUNX1 inh: CBF-beta/RUNX1 interaction disruption; AlphaScreen CBFb-His/RUNX1-biotin binding, biochemical; Potency, µM (top dose mostly 59.8 µM), hits mostly inhibitors; 230,000 tested, under 10 active
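Room-temperature protein-protein interaction test with 30 nM each of His-tagged CBF-beta and biotinylated RUNX1, 15 min with compound, then 90 min with nickel plus streptavidin beads. Signal read in AlphaScreen mode.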
PNC assembly inh: perinucleolar compartment assembly inhibition. AID 2417. 140,000 compounds, 3.1% hits. PC3M PTB-GFP, PNC prevalence imaging, 16 h; hits give low values. activity change (PNC), negative = inhibition, % at 10 µM;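 active = readout at or below -70, meaning at least 70% loss of cells showing the perinucleolar compartment, a nuclear body marking cancer cells; inconclusive = readout between -30 and a set limit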
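Read-out is percentage of cells bearing a perinucleolar compartment, from automated 20x imaging of fixed, Hoechst-stained PC3M PTB-GFP cells. Cells were seeded 4 h, then exposed 16 h to compound (23 nl of library stock) in duplicate plates.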
Numbers stand for hits; . = inactive; ? = inconclusive; / = no result shown; [ ] = dose if it differs, or a comment. Unless noted, calls come from the whole dose curve; as a rule, active = well fitted curve in the direction sought with a large enough effect; inconclusive = small, poorly fitted or top-dose-only effect, or another doubt; inactive = no such curve, though single readings can be large; an effect the other way counts as inactive or inconclusive.

SMILES | HTT aggregate | HTT ATP protect | HPGD block | ALDH1A1 inh | CBFb-RUNX1 inh | PNC assembly inh
CCCCCCOc1ccc(C(CC(=O)O)C(N)=O)cc1 (centres undefined) | . | . | . | . | . | -104
CC(=O)c1ccc(C2CC34CNS(=O)(=O)C3CC2O4)cc1 (centres undefined) | / | / | / | / | . | /
O=C(CN1C(=O)S/C(=C\C=C\c2ccccc2)C1=O)Nc1ccc(O)cc1 | ? | .[10 µM] | . | . | . | .
Cc1cccc(-n2c(O)c(C=NC3CCS(=O)(=O)C3)c3ccccc3c2=O)c1 (centres undefined) | . | . | . | 16µM | . | .
CN1CCN(c2ccccc2NC(=O)c2ccc(Br)o2)CC1 | . | .[0.074 µM] | . | . | . | ?
C=CCc1cccc2cc(C(=O)NC3=C(C#N)CCC3)c(=O)oc12 | . | .[10 µM] | . | 0.89µM | . | -124
CCN1/C(=C/c2cc[n+](CCCS(=O)(=O)[O-])c3ccccc23)Sc2ccccc21 | . | .[10 µM] | / | ? | . | /
CCOc1cc(/C=N/NC(=O)c2cccnc2)cc(Br)c1OCC(N)=O | ? | . | / | . | . | /
OC[C@@H]1O[C@@H](n2cnc3c(SCc4ccccc4)ncnc32)[C@@H](O)[C@H]1O | / | .[10 µM] | . | .[13.5 µM] | / | /
O=C1CCCC2[C@@H]3CCC[N@+]4([O-])CCC[C@H](CN12)C34 (some centres undefined) | / | . | . | . | . | /
O=S1(=O)CCC(NC(=S)N2CCOCC2)C1 (centres undefined) | . | .[10 µM] | . | . | . | -101.7
O=C1c2ccccc2C(=O)N1CCCCSc1nnnn1-c1ccccc1 | . | .[10 µM] | 7.9µM | 0.18µM | . | .
COC(=O)c1ccc(NC(=S)NC(=O)c2cc(-c3ccccc3)nc3ccccc23)cc1 | . | .[10 µM] | . | 11µM | . | .
CC(C)(C)NS(=O)(=O)c1ccc(CCC(=O)Nc2ccc3c(c2)OCO3)cc1 | . | . | . | 0.18µM | . | .
NNC(=O)c1ccc(Oc2cc(Cl)cc(Cl)c2)o1 | .[9.22 µM] | .[10 µM] | / | 0.16µM | . | /
Cc1ccc(OCC(=O)NN2C(=O)c3ccccc3C2=O)cc1 | . | . | / | . | . | /
CCOC(=O)N1N=C(CC)CC1(O)C(F)(F)F (centres undefined) | . | .[10 µM] | . | . | . | -86
COc1cccc(CN2CCN(C(=O)c3ccc(-c4ccccc4)cc3)CC2)c1 | . | .[10 µM] | . | ? | . | .
CCOc1ccc2nc(Nc3nc4c(c(=O)[nH]3)CCC4)nc(C)c2c1 | / | . | / | / | / | /
Cc1cc(/C=C2/NC(=O)NC2=O)c(C)n1-c1sc2c(c1C#N)CCCC2 | . | . | 18µM | 13µM | . | ?
COC(=O)C1C2C=CC3(CN(CCc4ccccc4)C(=O)C13)O2 (centres undefined) | . | .[10 µM] | . | . | . | .
COc1ccc(-c2nc(SC)n(C)c(=O)c2C#N)cc1OC | . | . | ? | ? | . | .
CCCCC/C=C\C/C=C\C/C=C\C=C\C(O)CCCC(=O)O (centres undefined) | / | . | . | . | . | /
O=C(Nc1ccccc1-c1ccccc1)C1CCC1 | .[9.22 µM] | . | / | 3.16µM | . | /
Cc1c(C(=O)C(=O)NCc2cccs2)c2ccccc2n1C | . | . | / | . | . | /
SMILES | HTT aggregate | HTT ATP protect | HPGD block | ALDH1A1 inh | CBFb-RUNX1 inh | PNC assembly inh
Cc1c(Cl)cccc1NC(=S)NCc1ccccc1Cl | . | .[10 µM] | 22µM | . | . | .
c1cc2c(cc1-c1cnc3n1CCC3)OCCO2 | 25µM | . | ? | ? | . | .
Cc1nn(-c2ccccc2)c(C)c1[N+](=O)[O-] | . | . | / | . | . | /
CNc1nc(Sc2ccccc2)cc(C(F)(F)F)n1 | . | . | 35µM | 35µM | . | .
O=c1[nH]c2ccccc2n1CCCSc1cnc2ccccc2n1 | 11.2µM | . | . | . | . | .
O=C1CCCCCN1CP(=O)(O)CN1CCOCC1 | . | . | . | . | . | .
COc1ccc2c(c1)C(c1ccc3c(c1)OCO3)CC(=O)O2 (centres undefined) | / | . | . | . | . | /
COCCn1c(=O)c(-c2ccccc2)nc2cnc(Oc3cccc(Cl)c3)nc21 | / | . | / | ? | / | /
CCOC(=O)c1c(C)oc(NC(=O)CCl)c1C(=O)OCC | . | . | / | 3.55µM | . | /
COc1ccc(/C=N\NC(=O)c2cccc([N+](=O)[O-])c2)cc1Cn1cc([N+](=O)[O-])cn1 | .[9.22 µM] | .[10 µM] | / | 20µM | . | /
Cc1ccc(S(=O)(=O)N2CCC[C@H]2C(=O)OC(C)C(=O)Nc2ncc(Cl)cc2Cl)cc1 (some centres undefined) | . | . | . | . | . | .
COC(=O)N1CCC2(CCN(C(=O)Nc3ccc(OC)cc3)CC2)CC1 | / | . | . | . | / | /
Cc1ccc(C(=O)CCNc2ccc(F)c(Cl)c2)o1 | . | . | . | 14.1µM | . | .
Fc1ccc(CNCc2ccccc2Cl)cc1 | . | . | / | 11µM | . | /
O=C(CSc1nnc(-c2cccs2)o1)N1CCCCC1 | . | . | 25µM | ? | . | .
CCOC(=O)c1sc(NC(=O)CCN2CCN(CC)CC2)c(C(=O)OCC)c1C | . | . | / | 10µM | . | /
Cc1ccc(C(=O)NCC(=O)NCC(=O)OCC(=O)c2cccs2)cc1 | . | / | . | . | . | .
CCOC(=O)CSC1=NC(=O)/C(=C\c2ccc(OC(C)=O)cc2)S1 | . | . | 25.1µM | . | . | .
O=C(/C=C/c1ccc([N+](=O)[O-])s1)N1CCCC1 | ? | .[10 µM] | / | ? | . | /
O=C(NCC1CCCO1)C1CC(c2ccccc2Cl)=NO1 (centres undefined) | . | . | 20µM | . | . | .
O=C(O)[C@@H]1[C@H](C(=O)O)[C@H]2C(=O)C=C[C@H]1N2Cc1ccccc1 | / | .[10 µM] | . | .[13.5 µM] | / | /
COCC(=O)NCc1ccc2c(c1)cc(C)n2C | . | / | 25µM | . | . | -113
O=C(CSc1nnc2scc(-c3ccccc3)n12)Nc1ccc2c(c1)OCCO2 | . | .[0.074 µM] | . | 16µM | . | ?
CCN(CC)S(=O)(=O)c1ccc(N2CCOCC2)c(NC(=O)c2ccccc2)c1 | . | / | . | ? | . | .
COc1ccccc1C(=O)Nc1onc(C)c1C#N | .[9.22 µM] | . | / | ? | . | /
Cc1ccc(C2(C)NC(=O)N(CC(=O)NCCC3=CCCCC3)C2=O)cc1 (centres undefined) | . | . | . | . | . | .
Cc1nn(Cc2ccccc2)c2c1C(c1ccc(Cl)cc1)C(C#N)=C(N)O2 (centres undefined) | . | .[10 µM] | 1µM | ? | . | ?
O=c1oc2ccccc2c(NC(c2ccccc2)c2ccccc2)c1[N+](=O)[O-] | . | / | . | 22.4µM | . | .
